Measurements taken from PubChem BioAssay (NCI).
Compounds without any hit were thinned out: in the full panel of roughly 83,000, 20% have a hit.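 Cells were grown in 96-well plates and exposed to the test compound at a single concentration for 48 hours; results are reported as percent growth, with values below 10 considered active.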 Values without a mark were called inactive. Calls of active or inactive are those of the source.

tested on: SK-MEL-5 melanoma; test: NCI-60 one-dose screen, 48 h (100 = growth as untreated, 0 = no growth, -100 = all killed); conditions: 10 µM unless noted

SMILES	growth
Cc1nn(-c2ccccc2)c(Oc2ccc(Cl)cc2)c1/C=N\N=c1/sc2ccccc2n1C	93.3%
CC(C)Sc1nc(NNC(N)=S)c(C#N)c(-c2ccc(F)cc2)n1	93.3%
NC(=O)c1ccc[n+](Cc2ccc(Cl)cc2Cl)c1	97.6%
CCCCCCCC/C=C\CCCCCCCCOc1ccccc1CC(=O)NCC[N+](C)(C)C	74.7%
O=C1Nc2ccccc2/C1=C/c1cn(C(=O)c2ccc(Cl)cc2)c2ccccc12	97.7%
O=C1/C(=C\c2cccnc2)SC(=S)N1CCc1ccc(O)cc1	90.1%
COc1ccc(C2C(c3nn[nH]n3)=C(N)Oc3c2ccc2ccccc32)cc1 (stereo unspecified)	57.5%
COc1ccc(NC(=O)CSc2nnc(-c3cc(-c4ccc(S(N)(=O)=O)cc4)nc4ccccc34)n2-c2ccccc2)cc1	74.6%
COc1ccc(-c2csc(C3=C(O)CN(C(C)C)C3=N)n2)cc1OC	82.5%
Cn1cc(-c2csc(-c3ccccc3)n2)c2cccnc21	-83.2% [100 µM] (active)
CCN1CCN(c2cc(C)nc(NCc3cc(Nc4ccnc5cc(Cl)ccc45)ccc3F)n2)CC1	-85.5% (active)
C#CCOc1nc(C)cc(C)c1C#N	98.9%
Cc1cc(O)c(C2=NN(c3ccc(S(N)(=O)=O)cc3)C(c3ccccc3Cl)C2)cc1Cl (stereo unspecified)	36.5%
N#Cc1c(-c2cccc(Cl)c2)cc(-c2cccc(Cl)c2)[nH]c1=O	64.9%
N=c1sc(Cc2ccc(Cl)cc2)cn1CC(=O)c1ccc(F)cc1	62.7%
COc1cc(CCC[P+](c2ccccc2)(c2ccccc2)c2ccccc2)cc2c1OCO2	-41.2% (active)
CCCCc1ccc(Nc2ccc(Nc3ccc(CCCC)cc3S(=O)(=O)O)c3c2C(=O)c2ccccc2C3=O)c(S(=O)(=O)O)c1	91.9%
COc1ccc2occ(C3=C(c4c[nH]c5ccccc45)C(=O)N(O)C3=O)c2c1	92.7%
CC1(C)OC2C(CO[Si](C)(C)C(C)(C)C)OC(n3c(I)c(C#C[Si](C)(C)C)c(=O)[nH]c3=O)C2O1 (stereo unspecified)	95.9%

SMILES	growth
Cc1ccc(S(=O)(=O)NCC[C@@H]2C[C@H]2c2cc3ccccc3s2)cc1	102%
NC[C@H](O)c1ccc(O)c(O)c1	104%
C=C(C)[C@@H]1CC[C@]2(C(=O)NC3CCCCC3)CC[C@]3(C)[C@H](CC[C@@H]4[C@@]5(C)CCC(=O)C(C)(C)[C@@H]5CC[C@]43C)[C@@H]12	95.9%
N=C1CCC(=N)c2c1c(O)c1ccccc1c2O	126%
COC(=O)[C@]12CC[C@@H](C)[C@H](C)[C@@H]1C1=CC[C@@H]3[C@@]4(C)C(C=O)=C[C@@](C)(COC(C)=O)[C@@H]4C(=O)C[C@@]3(C)[C@]1(C)CC2	51.9%
COc1cc(/C=N/Nc2ncc(-c3cc4cc5c(cc4o3)OCO5)s2)cc(OC)c1OC	4.87% (active)
OC(c1cccc(-n2ccc(C(F)(F)F)n2)c1)c1cnccc1NC1CCCCCC1 (stereo unspecified)	33.8%
COc1ccc(-c2[nH]c(=S)n(C(CC3(C)NCC(=O)N3n3c(-c4ccccc4)cc(C)nc3=S)c3ccc(OC)cc3)c(=O)c2Br)cc1 (stereo unspecified)	79.5%
Cc1ccc(Cl)c(NS(=O)(=O)c2ccc(-c3cnc(C4CC4)o3)cc2)c1	26.4%
O=C(NC(Cc1nnc2n(Cc3ccccc3)c(=O)c3c4c(sc3n12)CCCC4)c1ccc(Cl)cc1)c1ccccc1 (stereo unspecified)	81.9%
Cc1c(O)cc(-c2cnc(N/N=C\c3ccc(Cl)cc3)s2)c(O)c1C	79.8%
CCN(CC)CCn1nc2c3c(cccc3c1=O)-c1ccccc1-2	-20% (active)
Fc1c[c-]c(-c2ccccn2)c(F)c1.[CH3-].[Pt+2].c1ccc(P(C[PH+](c2ccccc2)c2ccccc2)c2ccccc2)cc1	-97.1% (active)
CCN1C(=O)N(CC)C2Nn3c(s/c(=C\c4cccc([N+](=O)[O-])c4)c3=O)=NC21 (stereo unspecified)	31.8%
N#C/C(=C/C=C/c1cccc(Cl)c1)S(=O)c1ccccc1 (stereo unspecified)	-70.5% (active)
Oc1c(CN2CCCC2)cc(COCc2ccc(Br)cc2)c2cccnc12	-15.1% (active)
O=C(CCCCCCN1CC(=O)N2[C@@H](c3ccccc3Cl)c3[nH]c4ccccc4c3C[C@H]2C1=O)NO	46.9%
COc1ccc(C2CC(c3cccc(OC)c3)=NN2C(=O)c2cc(OC)c(OC)c(OC)c2)cc1 (stereo unspecified)	-3.53% (active)
CCc1c2c(nc3ccc(OC(=O)OCc4ccc(B5OC(C)(C)C(C)(C)O5)cc4)cc13)-c1cc3c(c(=O)n1C2)COC(=O)[C@]3(O)CC	-84.2% (active)

tested on: UACC-62 melanoma; test: as above; conditions: 10 µM unless noted

SMILES	growth
Cc1nn(-c2ccccc2)c(Oc2ccc(Cl)cc2)c1/C=N\N=c1/sc2ccccc2n1C	70.8%
CC(C)Sc1nc(NNC(N)=S)c(C#N)c(-c2ccc(F)cc2)n1	91.1%
NC(=O)c1ccc[n+](Cc2ccc(Cl)cc2Cl)c1	93.2%
CCCCCCCC/C=C\CCCCCCCCOc1ccccc1CC(=O)NCC[N+](C)(C)C	66.5%
O=C1Nc2ccccc2/C1=C/c1cn(C(=O)c2ccc(Cl)cc2)c2ccccc12	89.3%
O=C1/C(=C\c2cccnc2)SC(=S)N1CCc1ccc(O)cc1	59.9%
COc1ccc(C2C(c3nn[nH]n3)=C(N)Oc3c2ccc2ccccc32)cc1 (stereo unspecified)	45.9%
COc1ccc(NC(=O)CSc2nnc(-c3cc(-c4ccc(S(N)(=O)=O)cc4)nc4ccccc34)n2-c2ccccc2)cc1	65.3%
COc1ccc(-c2csc(C3=C(O)CN(C(C)C)C3=N)n2)cc1OC	97.3%
Cn1cc(-c2csc(-c3ccccc3)n2)c2cccnc21	-62.7% [100 µM] (active)
CCN1CCN(c2cc(C)nc(NCc3cc(Nc4ccnc5cc(Cl)ccc45)ccc3F)n2)CC1	86.3%
C#CCOc1nc(C)cc(C)c1C#N	93.5%
Cc1cc(O)c(C2=NN(c3ccc(S(N)(=O)=O)cc3)C(c3ccccc3Cl)C2)cc1Cl (stereo unspecified)	45.1%
N#Cc1c(-c2cccc(Cl)c2)cc(-c2cccc(Cl)c2)[nH]c1=O	45.2%
N=c1sc(Cc2ccc(Cl)cc2)cn1CC(=O)c1ccc(F)cc1	9.38% (active)
COc1cc(CCC[P+](c2ccccc2)(c2ccccc2)c2ccccc2)cc2c1OCO2	-3.87% (active)
CCCCc1ccc(Nc2ccc(Nc3ccc(CCCC)cc3S(=O)(=O)O)c3c2C(=O)c2ccccc2C3=O)c(S(=O)(=O)O)c1	84.5%
COc1ccc2occ(C3=C(c4c[nH]c5ccccc45)C(=O)N(O)C3=O)c2c1	80.2%
CC1(C)OC2C(CO[Si](C)(C)C(C)(C)C)OC(n3c(I)c(C#C[Si](C)(C)C)c(=O)[nH]c3=O)C2O1 (stereo unspecified)	92.8%

SMILES	growth
Cc1ccc(S(=O)(=O)NCC[C@@H]2C[C@H]2c2cc3ccccc3s2)cc1	68.1%
NC[C@H](O)c1ccc(O)c(O)c1	102%
C=C(C)[C@@H]1CC[C@]2(C(=O)NC3CCCCC3)CC[C@]3(C)[C@H](CC[C@@H]4[C@@]5(C)CCC(=O)C(C)(C)[C@@H]5CC[C@]43C)[C@@H]12	76.9%
N=C1CCC(=N)c2c1c(O)c1ccccc1c2O	102%
COC(=O)[C@]12CC[C@@H](C)[C@H](C)[C@@H]1C1=CC[C@@H]3[C@@]4(C)C(C=O)=C[C@@](C)(COC(C)=O)[C@@H]4C(=O)C[C@@]3(C)[C@]1(C)CC2	42.1%
COc1cc(/C=N/Nc2ncc(-c3cc4cc5c(cc4o3)OCO5)s2)cc(OC)c1OC	33.7%
OC(c1cccc(-n2ccc(C(F)(F)F)n2)c1)c1cnccc1NC1CCCCCC1 (stereo unspecified)	32.2%
COc1ccc(-c2[nH]c(=S)n(C(CC3(C)NCC(=O)N3n3c(-c4ccccc4)cc(C)nc3=S)c3ccc(OC)cc3)c(=O)c2Br)cc1 (stereo unspecified)	50.6%
Cc1ccc(Cl)c(NS(=O)(=O)c2ccc(-c3cnc(C4CC4)o3)cc2)c1	26.5%
O=C(NC(Cc1nnc2n(Cc3ccccc3)c(=O)c3c4c(sc3n12)CCCC4)c1ccc(Cl)cc1)c1ccccc1 (stereo unspecified)	63.1%
Cc1c(O)cc(-c2cnc(N/N=C\c3ccc(Cl)cc3)s2)c(O)c1C	81.6%
CCN(CC)CCn1nc2c3c(cccc3c1=O)-c1ccccc1-2	5.94% (active)
Fc1c[c-]c(-c2ccccn2)c(F)c1.[CH3-].[Pt+2].c1ccc(P(C[PH+](c2ccccc2)c2ccccc2)c2ccccc2)cc1	-18.7% (active)
CCN1C(=O)N(CC)C2Nn3c(s/c(=C\c4cccc([N+](=O)[O-])c4)c3=O)=NC21 (stereo unspecified)	47%
N#C/C(=C/C=C/c1cccc(Cl)c1)S(=O)c1ccccc1 (stereo unspecified)	-74.2% (active)
Oc1c(CN2CCCC2)cc(COCc2ccc(Br)cc2)c2cccnc12	-22.4% (active)
O=C(CCCCCCN1CC(=O)N2[C@@H](c3ccccc3Cl)c3[nH]c4ccccc4c3C[C@H]2C1=O)NO	34%
COc1ccc(C2CC(c3cccc(OC)c3)=NN2C(=O)c2cc(OC)c(OC)c(OC)c2)cc1 (stereo unspecified)	37.9%
CCc1c2c(nc3ccc(OC(=O)OCc4ccc(B5OC(C)(C)C(C)(C)O5)cc4)cc13)-c1cc3c(c(=O)n1C2)COC(=O)[C@]3(O)CC	-80.8% (active)
